The values that follow come from PubChem BioAssay (Tox21).

For assay [1], the target named is Acetylcholinesterase (Homo sapiens) (UniProt P22303). Kind of assay: Acetylcholinesterase (AChE) small molecule antagonists: colormetric cell-based qHTS assay (AID 1347395). Further: nearly all actives have a fitted effect of over 30% in size. The settings on record: SH-SY5Y cells AChE activity, colorimetric (Ellman); series mostly up to 115 µM. Put shortly:
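After overnight attachment at 37 C, SH-SY5Y cells get 30 min compound exposure; detection cocktail (acetylthiocholine, DTNB) then incubates 90 min at 37 C, and absorbance reflects AChE-generated thiocholine.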

For assay [2] the target is unchanged. In words: Acetylcholinesterase (AChE) small molecule antagonists: enzyme-based qHTS assay (AID 1347397). Further: nearly all actives have a fitted effect of over 55% in size. The settings on record: Potency: AChE enzyme activity inhibition; outcome: AChE enzyme activity inhibition; series mostly up to 115 µM. A digest of the protocol: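 Recombinant human AChE, dispensed at 50 mU/mL, was preincubated with Tox21 10K compounds or DMSO vehicle for 30 min at room temperature. DTNB plus acetylthiocholine was then added, and thiocholine was measured colorimetrically after a further 10 min.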

For assay [3] the target is unchanged. Kind of assay: Acetylcholinesterase (AChE) small molecule antagonists: fluorescence cell-based qHTS assay (AID 1347398). Further: nearly all actives have a fitted effect of over 50% in size. Further: potency means the concentration at half of the fitted maximal effect. The settings on record: SH-SY5Y cells; Potency: AChE activity; outcome: AChE activity; series mostly up to 115 µM. A digest of the protocol: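 Human SH-SY5Y cells were plated overnight at 37 C, exposed to compound for 30 min at 37 C, 5% CO2, then given acetylthiocholine plus Thiolite Green for 40 min at room temperature; thiocholine fluorescence (Ex/Em 490/520 nm) reports endogenous AChE activity.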

The target is the same in assay [4]. In words: Acetylcholinesterase (AChE) small molecule antagonists: enzyme-based qHTS assay with human liver microsomes (AID 1347399). Further: nearly all actives have a fitted effect of over 60% in size. The settings on record: Potency: qHTS inhibition; outcome: qHTS inhibition; series mostly up to 115 µM. Put shortly: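 Recombinant human AChE (50 mU/mL in the enzyme mix) and human liver microsomes (0.25 mg/mL final) were preincubated with compound and NADPH (0.25 mg/mL final) for 30 min at 37 C. Acetylthiocholine/DTNB was then added; thiocholine was read colorimetrically after 10 min at room temperature.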

Each structure is given as a SMILES string. Results filed as inconclusive are left out. More than one record can exist for a structure, and the calls need not agree. Active and inactive are the calls of the source. The call rests on the fitted dose curve.
On the % scale 0 is the no-effect control and ±100 the full control effect.

Chain of Acetylcholinesterase (Homo sapiens) (P22303 whole entry, looked up): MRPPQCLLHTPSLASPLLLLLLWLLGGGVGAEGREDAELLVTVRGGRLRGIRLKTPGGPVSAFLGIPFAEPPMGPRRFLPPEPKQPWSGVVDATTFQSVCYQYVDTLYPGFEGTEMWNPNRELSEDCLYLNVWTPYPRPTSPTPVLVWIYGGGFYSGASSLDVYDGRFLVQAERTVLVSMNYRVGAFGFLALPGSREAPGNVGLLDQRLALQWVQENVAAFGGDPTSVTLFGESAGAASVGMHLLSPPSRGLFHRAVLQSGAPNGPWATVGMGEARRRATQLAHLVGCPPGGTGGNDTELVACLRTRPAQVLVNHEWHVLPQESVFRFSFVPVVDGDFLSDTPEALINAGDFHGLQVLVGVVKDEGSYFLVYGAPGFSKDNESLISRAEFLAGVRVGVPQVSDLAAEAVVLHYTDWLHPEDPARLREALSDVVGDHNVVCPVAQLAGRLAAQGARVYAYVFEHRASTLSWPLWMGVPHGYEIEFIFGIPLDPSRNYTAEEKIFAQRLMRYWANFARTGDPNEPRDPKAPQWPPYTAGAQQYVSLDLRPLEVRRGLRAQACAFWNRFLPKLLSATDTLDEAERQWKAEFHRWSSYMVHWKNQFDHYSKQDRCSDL

As for `OCC(CO)(CBr)CBr`, the Potency result in assay [1], in assay [2], in assay [3] and in assay [4] was “inactive” each time.

With `Nc1ncnc2c1ncn2[C@@H]1O[C@H](CO)[C@@H](O)[C@H]1O`, the Potency entry in assay [1], in assay [2], in assay [3] and in assay [4] was “inactive” throughout.

Take `On1nnc2ccccc21`: the Potency result in assay [1], in assay [2], in assay [3] and in assay [4] was “inactive” in each case.

With `CCCN(CCC)C(=O)SCC`, the Potency result in assay [1], in assay [2], in assay [3] and in assay [4] was “inactive” each time.

As for `COC(=O)C1=C(C)NC(C)=C(C(=O)OCCc2ccc(N3CCN(C(c4ccccc4)c4ccccc4)CC3)cc2)C1c1cccc([N+](=O)[O-])c1` (configuration not stated), the Potency result in assay [1], in assay [2], in assay [3] and in assay [4] was “inactive” throughout.

Turning to `O=C(O)c1ccc(Cl)c(Cl)c1`, the Potency entry in assay [1], in assay [2], in assay [3] and in assay [4] was “inactive” in each case.

On to `COc1cc2c(cc1OC)CN(C(=O)[C@H](C)N[C@@H](CCc1ccccc1)C(=O)O)[C@H](C(=O)O)C2`, for which the Potency entry in assay [1], in assay [2], in assay [3] and in assay [4] was “inactive” throughout.

`CCCCCCCCC(=O)OCC`: the Potency result in assay [1], in assay [2], in assay [3] and in assay [4] was “inactive” in each case.

As to `CN(C)C(=O)CNC(=O)Cc1ccccc1`, the Potency result in assay [1], in assay [2], in assay [3] and in assay [4] was “inactive” in each case.

In the case of `COC(=O)C1=C(C)NC(C)=C(C(=O)OCC(C)C)C1c1ccccc1[N+](=O)[O-]` (configuration not stated), the Potency entry in assay [1], in assay [2], in assay [3] and in assay [4] was “inactive” each time.

In the case of `CC(C)(C)C(=O)c1ccccc1`, the Potency result in assay [1], in assay [2], in assay [3] and in assay [4] was “inactive” each time.

Regarding `O=C1NC(=O)c2ccccc21`, the Potency entry in assay [1], in assay [2], in assay [3] and in assay [4] was “inactive” each time.

`O=C1CCCCCCCCCCCCCCO1`: the Potency result in assay [1], in assay [2], in assay [3] and in assay [4] was “inactive” in each case.

Take `COc1ccccc1NC(=O)CC(C)=O`: the Potency entry in assay [1], in assay [2], in assay [3] and in assay [4] was “inactive” each time.

With `O=[N+]([O-])c1ccc(F)cc1F`, the Potency result in assay [1], in assay [2], in assay [3] and in assay [4] was “inactive” in each case.

On to `COCC(=O)O`, for which the Potency result in assay [1], in assay [2], in assay [3] and in assay [4] was “inactive” throughout.

`CC1(C)OC(=O)NC1=O`: the Potency result in assay [1], in assay [2], in assay [3] and in assay [4] was “inactive” each time.

As to `Cc1ccc(S(=O)(=O)O)c(C)c1`, the Potency result in assay [1], in assay [2], in assay [3] and in assay [4] was “inactive” throughout.

For the compound `O=C1C(c2[nH]c3ccc(S(=O)(=O)O)cc3c2O)=Nc2ccc(S(=O)(=O)O)cc21`, the Potency result in assay [1], in assay [2], in assay [3] and in assay [4] was “inactive” in each case.

`NCCNCCN`: the Potency entry in assay [1], in assay [2], in assay [3] and in assay [4] was “inactive” in each case.

Turning to `O=[N+]([O-])c1ccc2c(c1)Cc1ccccc1-2`, the Potency entry in assay [1], in assay [2] and in assay [4] was “inactive” throughout. Moreover, the Potency in assay [3] was 39.9 µM (active) and inactive.

Take `CCCCC(CC)COC(C)=O` (configuration not stated): the Potency entry in assay [1], in assay [2], in assay [3] and in assay [4] was “inactive” each time.

Turning to `CCCCOC(=O)CCS`, the Potency entry in assay [1], in assay [2], in assay [3] and in assay [4] was “inactive” in each case.

As to `COC(=O)C(C)Oc1ccc(Oc2ncc(C(F)(F)F)cc2Cl)cc1` (configuration not stated), the Potency result in assay [1], in assay [2], in assay [3] and in assay [4] was “inactive” throughout.

`Cc1coc2ccccc2c1=O`: the Potency entry in assay [1], in assay [2], in assay [3] and in assay [4] was “inactive” throughout.

Take `CCCCN(CCO)CCO`: the Potency entry in assay [1], in assay [2], in assay [3] and in assay [4] was “inactive” throughout.

Turning to `C=C(C)C(=O)OCC(C)O` (configuration not stated), the Potency result in assay [1], in assay [2], in assay [3] and in assay [4] was “inactive” in each case.

Regarding `Nc1ccccc1S(=O)(=O)O`, the Potency entry in assay [1], in assay [2], in assay [3] and in assay [4] was “inactive” in each case.

With `CC(=O)N(O)CCCCCNC(=O)CCC(=O)N(O)CCCCCNC(=O)CCC(=O)N(O)CCCCCN`, the compound was called inactive in assay [1], in assay [2], in assay [3] and in assay [4].

Take `CC(Oc1c(Cl)cccc1Cl)C1=NCCN1` (configuration not stated): the Potency result in assay [1], in assay [2], in assay [3] and in assay [4] was “inactive” in each case.

As for `CCCCCCCCCCCCCCCCCCOCCO`, the activity, negative = inhibition in assay [1] was 0.0969% [at 23.6 µM] (inactive). Further, the values for the activity change, negative = inhibition in assay [2], in assay [3] and in assay [4] were 1.34% [at 23.6 µM] (inactive), -1.79% [at 23.8 µM] (inactive) and 0.112% [at 23.6 µM] (inactive), respectively.

`O=C(c1ccccc1)c1cccc(O)c1`: the Potency entry in assay [1], in assay [2], in assay [3] and in assay [4] was “inactive” in each case.

In the case of `CC1(C)NC(=O)NC1=O`, the Potency entry in assay [1], in assay [2], in assay [3] and in assay [4] was “inactive” each time.

`O=C(O)CCCCCCCCCCC(=O)O`: the Potency entry in assay [1], in assay [2], in assay [3] and in assay [4] was “inactive” throughout.

On to `COc1c(Cl)ccc(Cl)c1C(=O)O`, for which the Potency result in assay [1], in assay [2], in assay [3] and in assay [4] was “inactive” throughout.

Consider `C#CC(O)CCC` (configuration not stated), for which the Potency entry in assay [1], in assay [2], in assay [3] and in assay [4] was “inactive” in each case.

Regarding `CC1(C)CC(N=C=O)CC(C)(CN=C=O)C1` (configuration not stated), the Potency entry in assay [1], in assay [2], in assay [3] and in assay [4] was “inactive” in each case.

For `C=CC(=O)OCCC#N`, the Potency entry in assay [1], in assay [2], in assay [3] and in assay [4] was “inactive” throughout.
